Source: PubChem BioAssay (NCATS)
Records with an inconclusive call do not appear. Activity calls are given as the source filed them. Unless noted, the call rests on the fitted dose curve; in most records, active means well fitted curve in either direction with a large enough effect (not every such curve was filed as active); inconclusive means small, poorly fitted or top-dose-only effect, or another doubt; inactive means flat fitted curve, though single readings scatter.

How the values were obtained:
[1] = molecular target: Lysosomal acid glucosylceramidase (Homo sapiens) (UniProt P04062); assay: Glucocerebrosidase-p2 (AID 348; in the data active means potency below about 10 µM; further: potency means the concentration at half of the fitted maximal effect); settings: purified GBA, blue fluorogenic substrate, 40 min
In short: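 Normal human glucocerebrosidase (0.2 nM) with blue fluorogenic substrate (80 uM final) in citrate/phosphate pH 5.9 with 10mM sodium taurocholate, 0.01% tween-20; 40 min RT, NaOH/glycine stop; fluorescence Ex 365/Em 440; AC50 from a titration from 0.6 nM upwards.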

[2] = AP1 Signaling Pathway (AID 357); settings: ME-180 AP-1-bla reporter, EGF-induced, beta-lactamase ratio, 5 h; at 7.69 µM (top of the series) unless noted;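 further: ME-180 reporter cells stimulated with EGF at its EC50 level; on the % scale 0 is the no-effect control and ±100 the full control effect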
In short: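 Modulation of EGF-driven AP-1 transcription was assessed with a beta-lactamase reporter in ME-180 cells. Compound and EC50 EGF were co-incubated 5 hours at 37 °C before 2.5-hour CCF4 loading at room temperature and dual-emission reading.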

[3] = molecular target: Cytochrome P450 1A2 (Homo sapiens) (UniProt P05177); assay: p450-cyp1a2 (AID 410; calls by dose curve; further: potency means the concentration at half of the fitted maximal effect;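 on activity change, negative = inhibition: -100% = full effect of reference inhibitor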); settings: recombinant CYP1A2, luciferin-ME demethylation, luminescence; series mostly up to 57 µM
In short: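 20nM CYP1A2, 100uM Luciferin-ME (=Km), 100mM KPO4; cpd 10 min RT; +NADPH regen, 60 min RT; stop/detect 20 min; luminescence. Normalized to furafylline 57 uM = full inhibition.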

[4] = NFAT Signaling Pathway (AID 444); settings: Jurkat NFAT-bla M1, carbachol, beta-lactamase ratio, 5 h; at 7.69 µM (top of the series) unless noted;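 further: carbachol stimulus at about its EC50 of 1 µM final; on the % scale 0 is the no-effect control and ±100 the full control effect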
In short: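 Jurkat cells carrying an NFAT-driven β-lactamase reporter and co-transfected muscarinic M1 receptor were treated with compound plus carbachol (1 uM final, an EC50 level) for 5 h at 37 °C. CCF4 loading followed for 1 h at RT; 460/530 nm ratio gave %activity.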

[5] = Stat Signaling Pathway (AID 446); settings: ME-180 SIE beta-lactamase reporter, IL-6 stimulated, 5 h; at 7.69 µM (top of the series) unless noted;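 further: ME-180 cervical cancer cells given 40 pM IL-6 alongside compound; SIE-controlled beta-lactamase reporter measured as 460/530 nm FRET emission ratio; on the % scale 0 is the no-effect control and ±100 the full control effect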
In short: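 Emission at 460 and 530 nm (excitation 405 nm) reports SIE-controlled beta-lactamase in ME-180 cells. Cells received compound with 40 pM IL-6 for 5 hrs at 37 C; data scaled between 300 pM IL-6 and 125 nM JAK-inhibitor controls.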

[6] = molecular target: Glucocorticoid receptor (Homo sapiens) (UniProt P04150); assay: GR-GFP Redistribution (AID 450;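 active means compounds whose dose series gives a full or clear partial fitted curve of increased nuclear translocation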; further: potency means the concentration at half of the fitted maximal effect); settings: U2OS GR-GFP nuclear translocation, laser cytometry, 2 h
[7] = molecular target: Glucocorticoid receptor (Homo sapiens) (UniProt P04150); assay: GR-EFC Redistribution (AID 451; calls by dose curve; further: potency means the concentration at half of the fitted maximal effect); settings: CHO-K1 GR-EFC translocation, beta-gal luminescence, 2 h
In short: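 CHO-K1 cells stably expressing nuclear-localized β-gal enzyme acceptor and GR fused C-terminally to the enzyme donor fragment; ligand-driven nuclear translocation restores β-gal by complementation. Compounds titrated up to 46 uM final, 2 h at 37 °C; luminescence read.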

[8] = molecular target: Mitogen-activated protein kinase 10 (Mus musculus) (UniProt Q61831); assay: JNK3 AlphaScreen Assay (AID 530); settings: JNK3 lysate, c-Jun phosphorylation; series mostly up to 57.1 µM;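 further: kinase came from lysate of stimulated human HepG2 cells; signal reports phosphorylation of biotinylated GST-cJun 1-79 at Ser73 with 10 µM ATP; on the % scale 0 is the no-effect control and ±100 the full control effect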
In short: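 Biotinylated GST-cJun(1-79) served as substrate for JNK3 in HepG2 lysates stimulated with IL-1beta and TNF-alpha. ATP was 10 uM final, pH 7.6. Ser73 phosphorylation was quantified by AlphaScreen (680 nm excitation).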

[9] = molecular target: 3',5'-cyclic-AMP phosphodiesterase 4B (Homo sapiens) (UniProt Q07343); assay: qHTS Assay for Inhibitors of PDE-IV (AID 607; active means well fitted activation curve with a large enough effect in the main read-out, with a control signal flat, not every such curve was filed as active; further: % of control where 0% means no effect); settings: HEK293 ACTOne CNG channel cells, membrane potential fluorescence; series mostly up to 22.9 µM
In short: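 The readout is membrane depolarisation from a cAMP-sensing CNG channel, detected with a potential dye at ex 535/em 590. Cells were HEK293-derived (endogenous PDE-IV) at 1000 cells/well, titrated up to 22.9 uM final.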

[10] = molecular target: Cytochrome P450 3A4 (Homo sapiens) (UniProt P08684); assay: qHTS Assay for Activators of Cytochrome P450 3A4 (AID 885; active means well fitted curve in the direction sought with a large enough effect; an effect the other way counts as inactive or inconclusive; further: nearly all actives have a fitted effect of over 65% in size); settings: recombinant CYP3A4, Luciferin-PPXE luminescence, 60 min; series mostly up to 57.1 µM
In short: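 Activators are scored by enhanced luminescence from CYP3A4 conversion of luciferin-PPXE (25uM, equal to KM) to luciferin, after 60 min at RT with an NADPH-regenerating system.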

[11] = qHTS Assay for Identification of Small Molecule Agonists for Hypoxia Response Element Signaling Pathway (AID 914; active means well fitted activation curve with a large enough effect in the signal ratio, with a control signal flat, not every such curve was filed as active; the % refers to the signal ratio; further: % of control where 0% means no effect); settings: ME-180 (cervical carcinoma) HRE-bla reporter, beta-lactamase ratio, CoCl2, 17 h; activation: stronger effect = higher value
In short: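 AC50 values come from titration-series %Activity, taken as the 460/530nm ratio of CCF4 fluorescence (excitation 405nm). CellSensor HRE-bla ME-180 cells were treated 17 hours at 37 C with compound plus an EC50 level of CoCl2.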

[12] = qHTS Assay for Lipid Storage Modulators (AID 1519; calls by dose curve); settings: Drosophila S3 cells, BODIPY lipid droplet/cell ratio, laser cytometry, cells loaded with oleic acid; for activity change, negative = inhibition: at 57.5 µM (top of the series)
In short: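 Cells seeded at 5,000 per well were treated with compounds over a concentration series and loaded with oleic acid (400 uM, as added). Lipid droplet fluorescence (488 nm excitation, 500-530 nm channel) was read by laser-scanning cytometry and normalized to 20 uM Triacsin C.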

[13] = Primary qHTS for small molecule stabilizers of the endoplasmic reticulum resident proteome: Secreted ER Calcium Modulated Protein (SERCaMP) assay (AID 1508630; active means well fitted curve in the direction sought with a large enough effect; an effect the other way counts as inactive or inconclusive; further: on the % scale 0 is the no-effect control and ±100 the full control effect); settings: SH-SY5Y GLuc-SERCaMP (Gaussia luciferase released on ER calcium loss) secretion, thapsigargin, luminescence; series mostly up to 38.4 µM
In short: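 The SH-SY5Y reporter protocol was run at 3 concentrations up to 38.3 uM (primary) or 11 concentrations (follow-up): 16 h compound, 100 nM thapsigargin for 4 h, then extracellular luciferase luminescence.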

[14] = molecular target: Cytochrome P450 3A4 (Homo sapiens) (UniProt P08684); assay: qHTS Assay for Inhibitors and Substrates of Cytochrome P450 3A4 (AID 884; active means well fitted curve in the direction sought with a large enough effect; an effect the other way counts as inactive or inconclusive; further: potency means the concentration at half of the fitted maximal effect; nearly all actives have a fitted effect of over 50% in size); settings: recombinant CYP3A4, Luciferin-PPXE luminescence; series mostly up to 57.1 µM
In short: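 Luminescent readout of luciferin produced by CYP3A4 (20 nM) dealkylation of Luciferin-PPXE, 25 uM (its KM). NADPH-driven reaction ran 60 min at RT after 10 min compound preincubation; data scaled to 57 uM ketoconazole as 100% inhibition.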

[15] = molecular target: Cytochrome P450 2C19 (Homo sapiens) (UniProt P33261); assay: qHTS Assay for Inhibitors and Substrates of Cytochrome P450 2C19 (AID 899; active means well fitted curve in the direction sought with a large enough effect; an effect the other way counts as inactive or inconclusive; further: potency means the concentration at half of the fitted maximal effect; nearly all actives have a fitted effect of over 60% in size); settings: recombinant CYP2C19, luciferin-H EGE luminescence; series mostly up to 57.1 µM
In short: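 Human CYP2C19 (5nM) with Luciferin-H EGE at 10uM (its KM) in 50mM KPO4 was preincubated with compound for 10 min at 37C. NADPH regeneration started a 60 min 37C reaction. Luciferin was read by luminescence, normalized to 57uM ketoconazole.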

[16] = Confirmation and Secondary Assay for Modulators of Hemoglobin Beta Chain Splicing at IVS2 654 locus (AID 910; active means well fitted curve in the direction sought with a large enough effect; an effect the other way counts as inactive or inconclusive;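 further: per-well total GFP intensity by laser scanning cytometry after 2-day treatment; % of control where 0% means no effect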); settings: HeLa EGFP-654 splicing reporter, GFP fluorescence, 48 h; series mostly up to 38.3 µM
In short: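 HeLa cells stably carrying EGFP interrupted by mutant beta-globin IVS2-654 intron (CMV-driven) were treated with compound for 2 days at 37C; corrected splicing was scored as total peak GFP intensity per well (488 nm excitation, 500-520 nm emission).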

[17] = Confirmation and Secondary Assay for Modulators of Hemoglobin Beta Chain Splicing at IVS2 705 locus (AID 930; active means well fitted curve in the direction sought with a large enough effect; an effect the other way counts as inactive or inconclusive;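 further: HeLa cells stably expressing the EGFP-705 splicing reporter; % of control where 0% means no effect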); settings: HeLa EGFP-705 splicing reporter, GFP fluorescence, 48 h; series mostly up to 38.3 µM
In short: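 Restored EGFP fluorescence after 2-day compound exposure reports splicing correction in IVS2-705 EGFP reporter HeLa cells; positive control was 500 nM splice-blocking PNA oligo. Signal measured as well total peak GFP intensity (488 nm excitation).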

[18] = measured here: cell count channel max response
[19] = measured here: lipid channel max response

Sequence of Cytochrome P450 1A2 (Homo sapiens) (P05177 whole entry, looked up): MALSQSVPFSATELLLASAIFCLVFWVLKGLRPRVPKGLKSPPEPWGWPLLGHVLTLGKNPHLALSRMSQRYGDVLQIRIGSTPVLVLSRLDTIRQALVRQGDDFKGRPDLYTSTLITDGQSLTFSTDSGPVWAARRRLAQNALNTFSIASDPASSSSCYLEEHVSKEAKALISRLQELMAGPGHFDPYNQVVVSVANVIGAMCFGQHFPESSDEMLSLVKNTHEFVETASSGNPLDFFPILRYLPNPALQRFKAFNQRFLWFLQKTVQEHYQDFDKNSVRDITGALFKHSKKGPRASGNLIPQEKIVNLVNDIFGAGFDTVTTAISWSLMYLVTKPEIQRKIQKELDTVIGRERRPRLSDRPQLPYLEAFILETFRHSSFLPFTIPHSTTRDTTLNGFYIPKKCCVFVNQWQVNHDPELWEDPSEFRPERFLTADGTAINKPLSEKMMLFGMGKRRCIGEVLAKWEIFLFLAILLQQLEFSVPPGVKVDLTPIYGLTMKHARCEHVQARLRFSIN
Sequence of Lysosomal acid glucosylceramidase (Homo sapiens) (P04062 whole entry, looked up): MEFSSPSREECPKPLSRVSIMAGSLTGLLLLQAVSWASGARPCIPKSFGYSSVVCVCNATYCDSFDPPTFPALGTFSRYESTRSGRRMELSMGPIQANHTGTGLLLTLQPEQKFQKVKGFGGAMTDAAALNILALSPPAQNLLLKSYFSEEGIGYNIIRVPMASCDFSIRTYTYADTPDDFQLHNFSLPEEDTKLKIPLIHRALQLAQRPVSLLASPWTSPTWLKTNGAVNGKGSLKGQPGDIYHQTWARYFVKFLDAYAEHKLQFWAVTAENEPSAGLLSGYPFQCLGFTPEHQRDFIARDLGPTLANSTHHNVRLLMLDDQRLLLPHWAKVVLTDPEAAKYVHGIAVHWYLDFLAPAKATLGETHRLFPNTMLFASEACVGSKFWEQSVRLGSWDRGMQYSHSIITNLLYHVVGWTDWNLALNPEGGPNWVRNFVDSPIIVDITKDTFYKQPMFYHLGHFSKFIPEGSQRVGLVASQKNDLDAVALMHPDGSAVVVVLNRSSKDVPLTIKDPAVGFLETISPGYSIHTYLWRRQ
Sequence of Glucocorticoid receptor (Homo sapiens) (P04150 whole entry, looked up, the tested form may be a part): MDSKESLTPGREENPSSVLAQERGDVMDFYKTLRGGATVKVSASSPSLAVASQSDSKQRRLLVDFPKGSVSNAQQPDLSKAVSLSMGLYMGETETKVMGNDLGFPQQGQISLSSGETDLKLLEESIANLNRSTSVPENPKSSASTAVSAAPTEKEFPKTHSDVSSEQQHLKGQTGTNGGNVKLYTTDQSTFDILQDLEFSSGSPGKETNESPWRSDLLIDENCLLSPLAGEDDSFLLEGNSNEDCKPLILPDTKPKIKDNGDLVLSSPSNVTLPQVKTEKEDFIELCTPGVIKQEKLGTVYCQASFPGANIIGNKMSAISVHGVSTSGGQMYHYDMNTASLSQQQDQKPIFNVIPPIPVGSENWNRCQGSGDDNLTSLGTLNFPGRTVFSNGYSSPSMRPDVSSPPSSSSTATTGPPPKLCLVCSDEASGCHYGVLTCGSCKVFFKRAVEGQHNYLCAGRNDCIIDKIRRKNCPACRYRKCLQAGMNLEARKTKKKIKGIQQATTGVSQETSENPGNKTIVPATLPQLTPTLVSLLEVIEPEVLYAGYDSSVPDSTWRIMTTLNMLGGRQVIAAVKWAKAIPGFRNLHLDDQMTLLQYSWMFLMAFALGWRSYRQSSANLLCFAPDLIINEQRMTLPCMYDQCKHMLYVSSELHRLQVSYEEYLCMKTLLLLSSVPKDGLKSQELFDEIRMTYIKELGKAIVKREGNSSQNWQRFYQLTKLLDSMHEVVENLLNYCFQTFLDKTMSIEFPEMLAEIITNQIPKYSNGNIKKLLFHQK
Sequence of Cytochrome P450 3A4 (Homo sapiens) (P08684 whole entry, looked up): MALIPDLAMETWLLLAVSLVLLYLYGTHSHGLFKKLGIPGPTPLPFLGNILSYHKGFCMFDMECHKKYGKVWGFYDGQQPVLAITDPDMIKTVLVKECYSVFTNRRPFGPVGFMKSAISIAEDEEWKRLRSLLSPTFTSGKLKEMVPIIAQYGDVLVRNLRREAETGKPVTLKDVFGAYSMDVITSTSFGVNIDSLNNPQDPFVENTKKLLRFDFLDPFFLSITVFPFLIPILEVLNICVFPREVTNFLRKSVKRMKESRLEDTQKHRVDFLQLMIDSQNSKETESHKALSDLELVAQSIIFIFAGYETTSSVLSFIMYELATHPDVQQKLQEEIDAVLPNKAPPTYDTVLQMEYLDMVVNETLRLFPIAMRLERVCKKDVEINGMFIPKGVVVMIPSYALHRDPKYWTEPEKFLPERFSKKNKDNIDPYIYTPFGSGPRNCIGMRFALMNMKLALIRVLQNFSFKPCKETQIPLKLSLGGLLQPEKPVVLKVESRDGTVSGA
Sequence of 3',5'-cyclic-AMP phosphodiesterase 4B (Homo sapiens) (Q07343 whole entry, looked up): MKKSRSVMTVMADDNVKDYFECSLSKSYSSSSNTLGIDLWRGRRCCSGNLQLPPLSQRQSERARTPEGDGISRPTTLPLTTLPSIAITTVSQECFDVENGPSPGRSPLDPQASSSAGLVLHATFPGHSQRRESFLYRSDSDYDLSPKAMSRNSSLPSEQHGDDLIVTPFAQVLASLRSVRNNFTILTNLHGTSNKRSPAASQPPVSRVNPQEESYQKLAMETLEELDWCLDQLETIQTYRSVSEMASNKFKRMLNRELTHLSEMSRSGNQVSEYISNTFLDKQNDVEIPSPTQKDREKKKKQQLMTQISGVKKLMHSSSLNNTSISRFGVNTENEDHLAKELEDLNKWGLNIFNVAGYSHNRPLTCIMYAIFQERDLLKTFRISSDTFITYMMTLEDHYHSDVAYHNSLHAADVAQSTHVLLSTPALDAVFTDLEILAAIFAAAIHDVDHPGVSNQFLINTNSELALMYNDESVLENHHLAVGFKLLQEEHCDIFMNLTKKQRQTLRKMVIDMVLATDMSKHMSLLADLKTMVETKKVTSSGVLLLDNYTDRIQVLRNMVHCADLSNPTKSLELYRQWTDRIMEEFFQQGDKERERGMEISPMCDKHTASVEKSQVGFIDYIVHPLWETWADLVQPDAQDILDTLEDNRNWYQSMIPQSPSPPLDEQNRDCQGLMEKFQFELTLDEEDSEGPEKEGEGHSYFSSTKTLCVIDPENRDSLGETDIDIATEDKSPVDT
Sequence of Cytochrome P450 2C19 (Homo sapiens) (P33261 whole entry, looked up): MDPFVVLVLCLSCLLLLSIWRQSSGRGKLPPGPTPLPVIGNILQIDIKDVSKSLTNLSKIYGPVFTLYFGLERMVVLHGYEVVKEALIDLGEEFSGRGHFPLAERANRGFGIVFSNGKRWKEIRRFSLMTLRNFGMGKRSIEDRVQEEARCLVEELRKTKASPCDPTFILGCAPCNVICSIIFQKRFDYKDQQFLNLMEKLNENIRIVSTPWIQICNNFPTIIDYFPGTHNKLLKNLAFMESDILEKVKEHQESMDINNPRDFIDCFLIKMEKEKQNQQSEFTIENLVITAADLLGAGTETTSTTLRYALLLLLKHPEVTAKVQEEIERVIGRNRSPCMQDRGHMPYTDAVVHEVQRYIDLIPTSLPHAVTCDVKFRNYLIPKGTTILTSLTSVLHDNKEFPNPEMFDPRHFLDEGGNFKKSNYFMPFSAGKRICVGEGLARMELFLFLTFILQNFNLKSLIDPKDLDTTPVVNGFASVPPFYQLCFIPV

COc1ncc2nc(-c3cccc(C#N)c3)c(=O)n(CCC#N)c2n1
Potency [1]: > 11.4 µM (inactive) | activity change, negative = inhibition [2]: -2.26% (inactive) | Potency [3]: 20 µM (active) | activity change, negative = inhibition [4]: -6.7% (inactive) | activity, negative = inhibition [5]: -3.36% (inactive) | Potency [6]: > 9.22 µM (inactive) | Potency [7]: > 46 µM (inactive) | outcome [8]: inactive | Potency [9]: inactive | Potency [10]: inactive | activation [11]: -3.76% (inactive) | activity change, negative = inhibition [12]: 3.8% (inactive) | max response [12, 18]: 14.2% | max response [12, 19]: 20.3% | Potency [13]: inactive

O=C(c1csnn1)N1CCC[C@@]2(CCN(c3ncccn3)C2)C1
Potency [1]: > 11.4 µM (inactive) | activity change, negative = inhibition [2]: -0.372% (inactive) | Potency [3]: 12.6 µM (active) | activity change, negative = inhibition [4]: 8.43% (inactive) | activity, negative = inhibition [5]: 1.56% (inactive) | Potency [7]: > 46 µM (inactive) | outcome [8]: inactive | activity change, negative = inhibition [12]: 7.22% (inactive) | max response [12, 18]: 8.99% | max response [12, 19]: 21.1% | Potency [13]: inactive

CC(=O)N1CCC2(CCCN(c3ccccn3)C2)CC1
Potency [1]: > 11.4 µM (inactive) | activity change, negative = inhibition [2]: 4.59% (inactive) | Potency [3]: inactive | activity change, negative = inhibition [4]: 3.45% (inactive) | activity, negative = inhibition [5]: -5.49% (inactive) | Potency [7]: > 46 µM (inactive) | outcome [8]: inactive | activity change, negative = inhibition [12]: 5.15% (inactive) | max response [12, 18]: 19.4% | max response [12, 19]: 28% | Potency [13]: inactive

COCC(=O)N1CCC2(CC1)CCN(C(=O)Nc1ccc(OC)cc1)CC2
Potency [1]: > 11.4 µM (inactive) | activity change, negative = inhibition [2]: -6.71% (inactive) | Potency [3]: inactive | activity change, negative = inhibition [4]: 6.08% (inactive) | activity, negative = inhibition [5]: -0.498% (inactive) | Potency [7]: > 46 µM (inactive) | outcome [8]: inactive | activity change, negative = inhibition [12]: 4.36% (inactive) | max response [12, 18]: 13.2% | max response [12, 19]: 20.1% | Potency [13]: inactive

CN(C)c1ccc(-c2cncnc2NCc2cccs2)cc1
Potency [1]: > 11.4 µM (inactive) | activity change, negative = inhibition [2]: -15.1% (inactive) | Potency [3]: 0.398 µM (active) | activity change, negative = inhibition [4]: 2.25% (inactive) | activity, negative = inhibition [5]: -0.237% (inactive) | Potency [6]: > 46 µM (inactive) | Potency [7]: > 46 µM (inactive) | Potency [14]: 0.794 µM (active) | Potency [10]: inactive | Potency [15]: 0.631 µM (active) | outcome [16]: inactive | outcome [17]: inactive | activity change, negative = inhibition [12]: 7.98% (inactive) | max response [12, 18]: 4.82% | max response [12, 19]: 15.4% | Potency [13]: inactive

COc1ccc(C(=O)N2CCC3(CC2)CN(C(=O)Nc2ccccc2)C3)cc1
Potency [1]: > 11.4 µM (inactive) | activity change, negative = inhibition [2]: -1.19% (inactive) | Potency [3]: 25.1 µM (active) | activity change, negative = inhibition [4]: 22.2% (inactive) | activity, negative = inhibition [5]: -10.2% (inactive) | Potency [7]: > 46 µM (inactive) | outcome [8]: inactive | Potency [9]: inactive | activity change, negative = inhibition [12]: 5.49% (inactive) | max response [12, 18]: 8.4% | max response [12, 19]: 17.6% | Potency [13]: inactive

COc1ccccc1CN1CCCC2(CCNCC2)C1
Potency [1]: > 11.4 µM (inactive) | activity change, negative = inhibition [2]: -7.6% (inactive) | Potency [3]: inactive | activity change, negative = inhibition [4]: -29.2% (inactive) | activity, negative = inhibition [5]: 2.38% (inactive) | Potency [7]: > 46 µM (inactive) | outcome [8]: inactive | activity change, negative = inhibition [12]: 6.8% (inactive) | max response [12, 18]: 4.5% | max response [12, 19]: 14.4% | Potency [13]: inactive

COc1ccc(NC(=O)N2CC[C@@]3(CCCNC3)C2)cc1
Potency [1]: > 11.4 µM (inactive) | activity change, negative = inhibition [2]: -15.6% (inactive) | Potency [3]: inactive | activity change, negative = inhibition [4]: -5.59% (inactive) | activity, negative = inhibition [5]: -0.259% (inactive) | Potency [7]: > 46 µM (inactive) | outcome [8]: inactive | activity change, negative = inhibition [12]: -2.79% (inactive) | max response [12, 18]: -3.47% | max response [12, 19]: -5.51% | Potency [13]: inactive
